Inconclusive results are not listed. Active and inactive are the calls of the source. Calls follow the shape of the dose curve; as a rule, active = well fitted inhibition curve with a large enough effect; inconclusive = small, poorly fitted or top-dose-only effect; inactive = flat fitted curve, though single readings scatter.
tested on: Zika virus NS2B-NS3 protease; test: Primary screen GU AMC qHTS for Zika virus inhibitors (AID 1347154); conditions: Zika NS2B-NS3 unlinked protease, AMC fluorogenic substrate; series mostly up to 54.1 µM; activity change, negative = inhibition: at the top concentration;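 also: 0% = no-inhibitor control and -100% = no-enzyme control; nearly all actives have a fitted effect of over 70% in size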
Procedure, shortened: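 Unlinked Zika NS2B hydrophilic domain/NS3 protease domain noncovalent complex (25 nM final) in 10 mM Tris-HCl pH 8.0, 0.01% Tween 20, with AMC peptide substrate. Fluorescence (ex 340, em 450 nm) change over 15 min, room temperature; percent inhibition fitted to 4-parameter Hill equation.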

Structure (SMILES) | activity change, negative = inhibition | Potency
CCCN(CCC)CCc1c[nH]c2ccc(C(N)=O)cc12 | -7.99% (inactive) | 
Cc1cccc(C(C)c2cnc[nH]2)c1C (configuration not stated) | 6.98% (inactive) | 
Cc1cc(C)cc(C(=O)OC2C[C@H]3CC[C@@H](C2)N3C)c1 (some centres not stated) | 14.8% (inactive) | 
CN1c2ccccc2C(NCCCCCCC(=O)O)c2ccc(Cl)cc2S1(=O)=O (configuration not stated) | -0.305% (inactive) | 
C=C(C)[C@H]1O[C@H]2CC[C@@]3(C)[C@@](O)(CC[C@H]4[C@@H]5OC(C)(C)[C@H]6C[C@@H]7C(=C)Cc8c(Cl)cc9[nH]c(c5c9c8[C@@]76O)[C@@]43C)[C@]23O[C@@H]3[C@H]1O | 21.2% (inactive) | 
C[CH2][Hg][S]c1ccccc1C(=O)O | 9.86% (inactive) | 
O=c1c2ccccc2[se]n1-c1ccccc1 | 14.3% [at 104 µM] (inactive) | 
CCCSP(=O)(OCC)SCCC | -4.09% [at 104 µM] (inactive) | 
N#CC(C#N)=Cc1cc(O)c(O)c(O)c1 | 20.1% (inactive) | 
CCCN(CCC)CCc1ccc(O)c(O)c1 | 5.69% (inactive) | 
NCCc1c[nH]c2ccc(C(N)=O)cc12 |  | inactive
CC(C)[C@@]1(NC(=O)[C@@H]2C[C@@H]3c4cccc5[nH]cc(c45)C[C@H]3N(C)C2)O[C@@]2(O)[C@@H]3CCCN3C(=O)[C@H](Cc3ccccc3)N2C1=O | 1.27% (inactive) | 

Source: PubChem BioAssay (NCATS)
